Results from the supplement of paper PMC9262897, “Low-cost anti-mycobacterial drug discovery using engineered E. coli” (Nature Communications, 2022).
Where a name gives a salt, the structure may show the parent alone. ± gives the standard deviation of the averaged measurements.

The compounds below were run on E. coli TESEC Mtb Alr (assay: growth (OD600 after 10 h); higher = more growth (less inhibition)). Conditions: arabinose 100 nM; compound 0.1 mM; raw OD600 reference: median of DMSO wells 0.413, cell-free background 0.052.
Experimental: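 TESEC Mtb Alr E. coli (ΔaraC ΔtolC ΔentC Δalr ΔdadX, arabinose-inducible Mtb Alr) or the Alr+ wild-type control strain, grown in defined M9-fructose medium without D-alanine in 96-well plates with Prestwick library compounds at 0.1 mM and 1% DMSO. Low Alr induction is 0.1 µM arabinose and high induction is 10 mM arabinose.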

Structure (SMILES)	growth
COc1cc(C(=O)NS(=O)(=O)c2ccccc2C)ccc1Cc1cn(C)c2ccc(NC(=O)OC3CCCC3)cc12 [Zafirlukast]	0.257 ± 0.018
NNc1nncc2ccccc12 [Hydralazine hydrochloride]	0.404 ± 0.0077
Nc1c2c(nc3ccccc13)CCCC2O (racemic) [Hydroxytacrine maleate (R,S)]	0.4 ± 0.0077
CCN(CC)CCOC(=O)C1(C2CCCCC2)CCCCC1 [Dicyclomine hydrochloride]	0.393 ± 0.017
O=C(Oc1cccc2cccnc12)c1ccccc1 [Benzoxiquine]	0.368 ± 0.016
O=C1CC2(CCCC2)CC(=O)N1CCCCN1CCN(c2ncccn2)CC1 [Buspirone hydrochloride]	0.411 ± 0.0053
CCN(CC)C(=O)C1(c2ccccc2)CC1CN (stereo not given) [Milnacipran hydrochloride]	0.424 ± 0.014
CCN(CC)CC#CCOC(=O)C(O)(c1ccccc1)C1CCCCC1 (stereo not given) [Oxybutynin chloride]	0.398 ± 0.031
C[C@]12C=CC(=O)C=C1CC[C@H]1[C@@H]3C[C@@H](O)[C@](O)(C(=O)CO)[C@@]3(C)C[C@H](O)[C@@]12F [Triamcinolone]	0.4315 ± 0.0037
O=C(CCCCC(=O)Nc1c(I)cc(I)c(C(=O)O)c1I)Nc1c(I)cc(I)c(C(=O)O)c1I [Iodipamide]	0.407 ± 0.013
CCN(CCO)CCCC(C)Nc1ccnc2cc(Cl)ccc12 (stereo not given) [Hydroxychloroquine sulfate]	0.405 ± 0.01
Cc1ccsc1/C=C/C1=NCCCN1C [Morantel tartrate]	0.409 ± 0.0089
Cc1noc(NS(=O)(=O)c2ccc(N)cc2)c1C [Sulfisoxazole]	0.424 ± 0.012
C=CCOc1ccccc1OCC(O)CNC(C)C (stereo not given) [Oxprenolol hydrochloride]	0.414 ± 0.0042
CCOc1ccc2c(c1)C(C)=CC(C)(C)N2 [Ethoxyquin]	0.408 ± 0.0097
CC1Cc2ccccc2N1NC(=O)c1ccc(Cl)c(S(N)(=O)=O)c1 (stereo not given) [Indapamide]	0.425 ± 0.014
CCC(=O)OCC(=O)[C@@]1(OC(=O)CC)[C@H](C)C[C@H]2[C@H]3[C@H]([C@@H](O)C[C@@]21C)[C@@]1(C)C=CC(=O)C=C1C[C@H]3Cl [Alclometasone dipropionate]	0.401 ± 0.0078
Cc1scc2c1N(C(=O)CN1CCN(C)CC1)c1ccccc1NC2=O [Telenzepine dihydrochloride]	0.407 ± 0.011
O=C1CC[C@@H](C(=O)N2CSC[C@H]2C(=O)O)N1 [Pidotimod]	0.42 ± 0.011
CCC1NC(=O)c2cc(S(N)(=O)=O)c(Cl)cc2N1 (stereo not given) [Quinethazone]	0.415 ± 0.006

Structure (SMILES)	growth
CN1CCCN(C(c2ccccc2)c2ccc(Cl)cc2)CC1 (stereo not given) [Homochlorcyclizine dihydrochloride]	0.413 ± 0.0053
C1N2CN3CN1CN(C2)C3 [Methenamine]	0.41 ± 0.01
CC(C)(O/N=C(\C(=O)N[C@@H]1C(=O)N2C(C(=O)[O-])=C(C[n+]3ccccc3)CS[C@H]12)c1csc(N)n1)C(=O)O [Ceftazidime pentahydrate]	0.0467 ± 0.002
CC(C(O)c1ccc(O)cc1)N1CCC(Cc2ccccc2)CC1 (stereo not given) [Ifenprodil tartrate]	0.409 ± 0.011
CCN(CC)CCNC(=O)c1ccc(N)cc1 [Procainamide hydrochloride]	0.408 ± 0.01
CC[C@H]1OC(=O)[C@H](C)[C@@H](O[C@H]2C[C@@](C)(OC)[C@@H](O)[C@H](C)O2)[C@H](C)[C@@H](O[C@@H]2O[C@H](C)C[C@H](N(C)C)[C@H]2O)[C@](C)(O)C[C@@H](C)CN(C)[C@H](C)[C@@H](O)[C@]1(C)O [Azithromycin]	0.05527 ± 0.00032
OC(CCN1CCCCC1)(c1ccccc1)C1CCCCC1 (stereo not given) [Trihexyphenidyl-D,L Hydrochloride]	0.4127 ± 0.0033
CN1C(C(=O)Nc2ccccn2)=C(O)c2ccccc2S1(=O)=O [Piroxicam]	0.362 ± 0.1
c1ccc(CN(CC2=NCCN2)c2ccccc2)cc1 [Antazoline hydrochloride]	0.412 ± 0.0059
CCCc1nc2c(C)cc(-c3nc4ccccc4n3C)cc2n1Cc1ccc(-c2ccccc2C(=O)O)cc1 [Telmisartan]	0.283 ± 0.052
Nc1nc(F)nc2c1ncn2[C@@H]1O[C@H](CO)[C@@H](O)[C@@H]1O [Fludarabine]	0.411 ± 0.0067
CN1CCOC(c2ccccc2)c2ccccc2C1 (stereo not given) [Nefopam hydrochloride]	0.413 ± 0.014
NCCCC(O)(P(=O)(O)O)P(=O)(O)O [Alendronate sodium]	0.422 ± 0.012
Clc1ccccc1C(c1ccccc1)(c1ccccc1)n1ccnc1 [Clotrimazole]	0.07627 ± 0.0006
O=C1c2cccc(O)c2C(=O)c2c(O)cccc21 [1,8-Dihydroxyanthraquinone]	0.361 ± 0.0048
CC(N/C(=N\C#N)Nc1ccncc1)C(C)(C)C (stereo not given) [Pinacidil]	0.405 ± 0.012
COc1ccc2c(c1)c(CC(=O)OCC(=O)O)c(C)n2C(=O)c1ccc(Cl)cc1 [Acemetacin]	0.362 ± 0.084
O=C(O)c1ccccc1C(=O)Nc1ccc(S(=O)(=O)Nc2nccs2)cc1 [Phthalylsulfathiazole]	0.405 ± 0.019
c1ccc2c(c1)CCCC2C1=NCCN1 (stereo not given) [Tetrahydrozoline hydrochloride]	0.4131 ± 0.0035
Cc1nnc(NS(=O)(=O)c2ccc(N)cc2)s1 [Sulfamethizole]	0.411 ± 0.011
